# Reference: PubChem BioAssay (Tox21)
# Where “and” joins values, the source holds several entries; their conditions need not be identical. Equal entries are not always repeated. Results filed as inconclusive are left out. Where a call stands in place of a potency, no number is given. Calls of active or inactive are those of the source. Unless noted, the call rests on the fitted dose curve.
# Assays:
# [1] = qHTS assay to identify small molecule antagonists of the sonic hedgehog signaling (Shh) pathway (AID 1259369); further: nearly all actives have a fitted effect of over 45% in size; further: potency means the concentration at half of the fitted maximal effect
# Method in brief: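 For antagonist detection, the reporter line received test compounds together with conditioned medium, incubated 24hr at 37 C, 5% CO2, then luminescence was recorded following 30min room-temperature luciferase reagent incubation.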
# [2] = target: Estrogen receptor beta (Homo sapiens) (UniProt Q92731); test: qHTS assay to identify small molecule agonists of the estrogen receptor beta (ER-beta) signaling pathway (AID 1259377; active means well fitted activation curve with a large enough effect in the signal ratio in the repeat runs, not every such curve was filed as active; the % refers to the signal ratio)
# Method in brief: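 Measured by fluorescence intensity from a B/G FRET beta-lactamase substrate (2 h, room temperature) in ER-beta-UAS-bla HEK293T cells treated with DMSO-dissolved compounds for 16 hr at 37C and 5% CO2.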
# [3] = target: Estrogen receptor beta (Homo sapiens) (UniProt Q92731); test: qHTS assay to identify small molecule antagonists of the estrogen receptor beta (ER-beta) signaling pathway (AID 1259378; active means well fitted inhibition curve with a large enough effect in the signal ratio in the repeat runs, not every such curve was filed as active; the % refers to the signal ratio; further: potency means the concentration at half of the fitted maximal effect)
# Method in brief: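 ER-beta-UAS-bla HEK293T cells in 2% charcoal-stripped FBS medium treated with compound plus 1nM final 17-beta-estradiol for 16 hr at 37C. Beta-lactamase reporter read by FRET substrate fluorescence after 2 hours at room temperature.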
# [4] = qHTS assay to identify small molecule agonists of the androgen receptor (AR) signaling pathway in the presence of an antagonist - cell viability counter screen (AID 1259379; active means well fitted curve in the direction sought with a large enough effect in the repeat runs; an effect the other way counts as inactive or inconclusive; further: nearly all actives have a fitted effect of over 25% in size; further: potency means the concentration at half of the fitted maximal effect;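 on activity change, negative = cytotoxicity: MDA-kb2 human breast cancer cells carrying an MMTV luciferase reporter; series mostly up to about 92 µM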)
# Method in brief: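 Seed MDA-kb2 at 3,000 cells/well; incubate 5 hr, 37C, 0% CO2. Add nilutamide to 3.0uM final, then pin compounds at 15 concentrations. Incubate 16 hr. Add CellTiter-Fluor at 15 hr, read fluorescence after 1 hr.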
# [5] = qHTS assay to identify small molecule agonists of the estrogen receptor beta (ER-beta) signaling pathway - cell viability counter screen (AID 1259380; active means well fitted curve in the direction sought with a large enough effect in the repeat runs; an effect the other way counts as inactive or inconclusive; further: nearly all actives have a fitted effect of over 30% in size; further: potency means the concentration at half of the fitted maximal effect)
# Method in brief: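 CellTiter-Glo read, 30 min RT, same wells as bla assay; cells ER-beta-UAS-bla HEK293T; 16 hr compound, 37C; medium 2% charcoal-stripped FBS.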
# [6] = target: Androgen receptor (Homo sapiens) (UniProt P10275); test: qHTS assay to identify small molecule agonists of the androgen receptor (AR) signaling pathway in the presence of an antagonist (AID 1259381); further: nearly all actives have a fitted effect of over 15% in size
# Method in brief: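 Test compounds at 15 concentrations were incubated for 16hr with MDA-kb2 reporter cells in presence of 3.0uM nilutamide (final). Signal: ONE-Glo luciferase luminescence.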
# [7] = qHTS assay to identify small molecule antagonists of the estrogen receptor beta (ER-beta) signaling pathway - cell viability counter screen (AID 1259382; active means well fitted curve in the direction sought with a large enough effect in the repeat runs; an effect the other way counts as inactive or inconclusive; further: nearly all actives have a fitted effect of over 55% in size; further: potency means the concentration at half of the fitted maximal effect; on activity change, negative = cytotoxicity: series mostly up to about 92 µM)
# Method in brief: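 In this multiplexed counter screen, cells were seeded at 2,000 per well in medium with 2% charcoal-stripped FBS and incubated 6 hr before compound and 1nM final E2 were added. Sixteen hours later, ATP-based luminescence reported viability.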
# [8] = target: Estrogen receptor (Homo sapiens) (UniProt P03372); test: qHTS assay to identify small molecule agonists of the estrogen receptor alpha (ER-alpha) signaling pathway in the presence of an antagonist (AID 1259383); further: top concentration of the series differs between compounds; nearly all actives have a fitted effect of over 15% in size
# Method in brief: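 Stably transfected VM7Luc4E2 reporter cells, kept 5 days in charcoal-stripped serum, received ICI-182,780 at 10.0nM final before compound addition. Following 22hr incubation at 37C and 5% CO2, luciferase signal was read by luminescence.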
# [9] = qHTS assay to identify small molecule agonists or antagonists of the thyroid stimulating hormone receptor (TSHR) signaling pathway - wild type cell line counter screen (AID 1259384)
# Method in brief: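 Wild-type Hek293 cells, 800/well, 18 h at 37C, then compound with Ro20-1724 for 30 min RT. cAMP by HTRF (cAMP-d2/anti-cAMP cryptate), 1 h RT, fluorescence read. 15 concentrations, triplicates.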
# [10] = target: Thyrotropin receptor (Homo sapiens) (UniProt P16473); test: qHTS assay to identify small molecule antagonists of the thyroid stimulating hormone receptor (TSHR) signaling pathway (AID 1259385); further: nearly all actives have a fitted effect of over 20% in size
# Method in brief: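 TSHR-HEK293 cells (800/well) plated 18 h, then compounds with Ro20-1724 and TSH at 1.5 ng/mL final, 30 min at room temperature. cAMP quantified by HTRF (cAMP-d2/anti-cAMP-cryptate, 1 h); 15 concentrations in triplicate.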
# Sequence of Androgen receptor (Homo sapiens) (P10275 whole entry, looked up): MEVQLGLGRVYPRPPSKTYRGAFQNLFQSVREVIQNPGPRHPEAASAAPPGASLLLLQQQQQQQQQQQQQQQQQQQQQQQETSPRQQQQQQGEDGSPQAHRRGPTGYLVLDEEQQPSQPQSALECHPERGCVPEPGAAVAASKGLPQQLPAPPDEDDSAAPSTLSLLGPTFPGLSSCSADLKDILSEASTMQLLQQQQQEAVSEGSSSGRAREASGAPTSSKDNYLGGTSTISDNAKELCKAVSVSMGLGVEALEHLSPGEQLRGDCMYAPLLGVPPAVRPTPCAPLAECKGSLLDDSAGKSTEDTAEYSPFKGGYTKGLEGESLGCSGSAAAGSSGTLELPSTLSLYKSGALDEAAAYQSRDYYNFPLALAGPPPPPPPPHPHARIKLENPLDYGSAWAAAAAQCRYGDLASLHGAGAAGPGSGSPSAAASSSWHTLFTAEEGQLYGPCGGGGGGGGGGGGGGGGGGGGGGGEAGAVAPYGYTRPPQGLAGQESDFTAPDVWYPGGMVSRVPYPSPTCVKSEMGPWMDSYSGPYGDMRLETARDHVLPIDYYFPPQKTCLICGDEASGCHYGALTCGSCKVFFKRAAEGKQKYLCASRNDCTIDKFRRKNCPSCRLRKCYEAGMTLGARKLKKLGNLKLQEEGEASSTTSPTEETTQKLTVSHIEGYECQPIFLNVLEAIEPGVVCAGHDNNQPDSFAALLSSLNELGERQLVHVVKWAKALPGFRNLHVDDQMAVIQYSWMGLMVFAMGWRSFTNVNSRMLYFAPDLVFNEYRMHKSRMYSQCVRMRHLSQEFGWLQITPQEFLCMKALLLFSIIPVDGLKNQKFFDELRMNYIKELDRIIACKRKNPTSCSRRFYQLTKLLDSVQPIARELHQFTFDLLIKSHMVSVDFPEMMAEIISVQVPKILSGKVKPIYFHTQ
# Sequence of Estrogen receptor beta (Homo sapiens) (Q92731 whole entry, looked up): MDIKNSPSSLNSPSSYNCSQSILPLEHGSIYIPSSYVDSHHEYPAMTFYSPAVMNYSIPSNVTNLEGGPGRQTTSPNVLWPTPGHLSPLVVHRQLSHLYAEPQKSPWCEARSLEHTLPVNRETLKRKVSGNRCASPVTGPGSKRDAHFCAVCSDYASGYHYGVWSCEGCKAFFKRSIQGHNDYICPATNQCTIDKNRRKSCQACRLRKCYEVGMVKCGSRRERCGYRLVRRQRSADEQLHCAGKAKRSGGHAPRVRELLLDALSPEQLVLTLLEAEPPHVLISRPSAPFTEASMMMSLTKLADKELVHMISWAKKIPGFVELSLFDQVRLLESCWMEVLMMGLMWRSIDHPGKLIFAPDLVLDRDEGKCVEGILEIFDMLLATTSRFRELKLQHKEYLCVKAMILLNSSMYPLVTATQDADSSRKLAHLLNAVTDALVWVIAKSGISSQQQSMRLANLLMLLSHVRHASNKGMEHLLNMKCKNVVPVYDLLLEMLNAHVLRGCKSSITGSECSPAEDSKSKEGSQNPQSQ
# Sequence of Thyrotropin receptor (Homo sapiens) (P16473 whole entry, looked up): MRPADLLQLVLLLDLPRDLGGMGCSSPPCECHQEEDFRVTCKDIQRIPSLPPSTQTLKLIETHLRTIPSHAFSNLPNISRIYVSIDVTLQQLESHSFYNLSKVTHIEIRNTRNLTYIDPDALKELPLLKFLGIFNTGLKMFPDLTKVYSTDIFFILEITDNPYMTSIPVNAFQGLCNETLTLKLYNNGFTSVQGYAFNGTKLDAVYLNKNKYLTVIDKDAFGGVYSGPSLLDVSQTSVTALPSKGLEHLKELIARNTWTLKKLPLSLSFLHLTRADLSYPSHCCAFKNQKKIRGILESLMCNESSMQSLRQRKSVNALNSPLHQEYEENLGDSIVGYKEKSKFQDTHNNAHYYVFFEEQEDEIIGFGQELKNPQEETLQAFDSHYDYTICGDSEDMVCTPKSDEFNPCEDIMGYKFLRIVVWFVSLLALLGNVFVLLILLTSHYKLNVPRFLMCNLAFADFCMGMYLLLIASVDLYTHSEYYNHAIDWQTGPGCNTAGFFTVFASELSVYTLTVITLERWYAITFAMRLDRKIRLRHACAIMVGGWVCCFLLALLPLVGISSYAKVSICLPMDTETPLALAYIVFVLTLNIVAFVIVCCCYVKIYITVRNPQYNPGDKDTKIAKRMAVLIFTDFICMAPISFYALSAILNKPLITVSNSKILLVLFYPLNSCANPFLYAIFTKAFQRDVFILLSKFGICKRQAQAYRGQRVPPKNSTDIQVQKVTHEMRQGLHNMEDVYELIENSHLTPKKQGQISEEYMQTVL
# Sequence of Estrogen receptor (Homo sapiens) (P03372 whole entry, looked up): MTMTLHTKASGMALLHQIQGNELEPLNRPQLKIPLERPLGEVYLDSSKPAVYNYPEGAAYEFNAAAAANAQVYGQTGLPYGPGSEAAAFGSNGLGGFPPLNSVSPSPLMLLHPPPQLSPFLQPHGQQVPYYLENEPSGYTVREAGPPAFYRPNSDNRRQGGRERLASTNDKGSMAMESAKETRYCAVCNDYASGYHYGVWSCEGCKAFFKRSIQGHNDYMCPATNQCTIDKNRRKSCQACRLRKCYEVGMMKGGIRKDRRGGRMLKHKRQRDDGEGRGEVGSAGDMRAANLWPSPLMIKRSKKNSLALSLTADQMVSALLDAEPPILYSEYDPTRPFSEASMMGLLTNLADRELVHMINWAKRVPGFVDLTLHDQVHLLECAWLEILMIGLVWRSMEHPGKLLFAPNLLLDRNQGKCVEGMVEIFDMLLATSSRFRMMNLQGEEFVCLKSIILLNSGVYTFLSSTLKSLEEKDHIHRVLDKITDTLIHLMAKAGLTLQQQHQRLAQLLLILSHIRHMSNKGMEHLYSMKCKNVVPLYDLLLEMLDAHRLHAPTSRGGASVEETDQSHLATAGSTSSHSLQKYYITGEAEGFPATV
smiles,measurement,setting,value
CN(C)c1ccc(C(=C2C=CC(=[N+](C)C)C=C2)c2ccc(N(C)C)cc2)cc1,Potency,[1],1.53 µM (active) and 864 nM (active) and 3.35 µM (active)
same,Potency,[2],inactive
same,Potency,[3],27.2 µM (active) and 37.6 µM (active)
same,Potency,[4],4.31 µM (active) and 13.7 µM (active) and 3.35 µM (active)
same,Potency,[5],10.8 µM (active) and 27.3 µM (active) and 13.3 µM (active)
same,outcome,[6],inactive
same,Potency,[7],21.6 µM (active) and 27.3 µM (active) and 13.3 µM (active)
CCO[Si](OCC)(OCC)OCC,Potency,[1],inactive
same,Potency,[2],inactive
same,Potency,[3],inactive
same,Potency,[4],inactive
same,Potency,[5],inactive
same,Potency,[7],inactive
same,Potency,[8],inactive
same,outcome,[9],inactive
CC(CO)Oc1ccccc1 (configuration not stated),Potency,[1],inactive
same,Potency,[2],inactive
same,Potency,[3],inactive
same,Potency,[4],inactive
same,Potency,[5],inactive
same,outcome,[6],inactive
same,Potency,[7],inactive
same,Potency,[8],inactive
same,outcome,[9],inactive
CCc1ccc(Br)cc1,Potency,[1],inactive
same,Potency,[2],inactive
same,Potency,[3],inactive
same,Potency,[4],inactive
same,Potency,[5],inactive
same,Potency,[7],inactive
same,Potency,[8],inactive
same,outcome,[9],inactive
same,Potency,[10],inactive
CN(C)CCN1CCN(c2cccc(Cl)c2)C1=O,Potency,[1],inactive
same,Potency,[2],inactive
same,Potency,[3],inactive
same,Potency,[4],inactive
same,Potency,[5],inactive
same,outcome,[6],inactive
same,Potency,[7],inactive
same,Potency,[8],inactive
same,outcome,[9],inactive
CCN1C(=O)c2ccccc2C1Nc1ccc(OCCN2CCCCC2)cc1 (configuration not stated),Potency,[1],13.3 µM (active)
same,Potency,[2],inactive
same,Potency,[3],inactive
same,Potency,[4],inactive
same,Potency,[5],inactive
same,outcome,[6],inactive
same,Potency,[7],inactive
same,Potency,[8],inactive
same,outcome,[9],inactive
same,Potency,[10],inactive
CCCCCCCCCCCC(=O)OCC(C)OC(=O)CCCCC(=O)O (configuration not stated),Potency,[1],inactive
same,Potency,[2],inactive
same,Potency,[3],inactive
same,Potency,[4],inactive
same,Potency,[5],inactive
same,Potency,[7],inactive
same,Potency,[8],inactive
same,outcome,[9],inactive
same,Potency,[10],inactive
CCCC(=O)OCCc1ccccc1,Potency,[1],inactive
same,Potency,[2],inactive
same,Potency,[3],inactive
same,Potency,[4],inactive
same,Potency,[5],inactive
same,Potency,[7],inactive
same,outcome,[9],inactive
same,Potency,[10],inactive
COC(C)=O,Potency,[1],inactive
same,Potency,[2],inactive
same,Potency,[3],inactive
same,Potency,[4],inactive
same,Potency,[5],inactive
same,Potency,[8],inactive
O[C@@H]([C@H](O)[C@H](O)CBr)[C@H](O)CBr,Potency,[1],inactive
same,Potency,[2],inactive
same,Potency,[3],inactive
same,Potency,[4],inactive
same,Potency,[5],inactive
same,Potency,[7],inactive
same,Potency,[8],inactive
same,outcome,[9],inactive
[Cu+],Potency,[1],inactive
same,Potency,[2],inactive
same,Potency,[3],inactive
same,Potency,[4],inactive
same,Potency,[5],inactive
same,Potency,[7],inactive
same,Potency,[8],inactive
same,outcome,[9],inactive
Nc1ccc(NCCO)c([N+](=O)[O-])c1,Potency,[1],inactive
same,Potency,[2],inactive
same,Potency,[3],inactive
same,Potency,[4],48.6 µM (active)
same,Potency,[5],inactive
same,Potency,[7],inactive
Clc1sc(Cl)c(Cl)c1Cl,Potency,[1],inactive
same,Potency,[2],inactive
same,Potency,[3],inactive
same,Potency,[4],inactive
same,Potency,[5],inactive
same,outcome,[6],inactive
same,Potency,[7],inactive
same,Potency,[8],inactive
same,outcome,[9],inactive
same,Potency,[10],inactive
O=C(O)c1ccc2cc(C(=O)O)ccc2c1,Potency,[1],inactive
same,Potency,[2],inactive
same,Potency,[3],inactive
same,Potency,[4],inactive
same,Potency,[5],inactive
same,Potency,[7],inactive
same,outcome,[9],inactive
COc1cccc(OC)c1C(=O)O,Potency,[1],inactive
same,Potency,[2],inactive
same,Potency,[3],inactive
same,Potency,[4],inactive
same,Potency,[7],inactive
same,outcome,[9],inactive
CC(C)(C)CC(C)(C)c1ccc(Nc2ccc(C(C)(C)CC(C)(C)C)cc2)cc1,"activity change, negative = inhibition",[1],-12.5% [at 8.39 µM] (inactive)
same,activation,[2],-0.0232% [at 8.39 µM] (inactive)
same,"activity, negative = inhibition",[3],-7.19% [at 8.39 µM] (inactive)
same,"activity change, negative = cytotoxicity",[4],1.22% [at 8.39 µM] (inactive)
same,"activity change, negative = cytotoxicity",[7],-9.43% [at 8.39 µM] (inactive)
same,activation,[8],1.18% [at 8.39 µM] (inactive)
same,cAMP activity change,[9],6.94% [at 8.39 µM] (inactive)
same,"activity change, negative = inhibition",[10],1.31% [at 8.39 µM] (inactive)
Cc1cc(C(C#N)c2ccc(Cl)cc2)c(Cl)cc1NC(=O)c1cc(I)cc(I)c1O (configuration not stated),Potency,[1],26.6 µM (active)
same,Potency,[2],inactive
same,Potency,[5],11.9 µM (active)
same,Potency,[7],23.7 µM (active)
same,Potency,[8],inactive
C1CCC(SSC2CCCCC2)CC1,Potency,[1],inactive
same,Potency,[2],inactive
same,Potency,[3],inactive
same,Potency,[4],inactive
same,Potency,[7],inactive
same,Potency,[8],inactive
same,outcome,[9],inactive
FC(F)(F)c1cccc(Cl)c1,Potency,[1],inactive
same,Potency,[3],inactive
same,Potency,[4],inactive
same,Potency,[5],inactive
same,outcome,[6],inactive
same,Potency,[7],inactive
same,outcome,[9],inactive
same,Potency,[10],inactive
Cc1ccc(O)c(O)c1,Potency,[1],5.29 µM (active)
same,Potency,[2],inactive
same,Potency,[4],inactive
same,Potency,[5],inactive
same,Potency,[7],inactive
same,Potency,[8],inactive
CC1(C)CC(O)CC(C)(C)N1,Potency,[1],inactive
same,Potency,[2],inactive
same,Potency,[3],inactive
same,Potency,[4],inactive
same,Potency,[5],inactive
same,Potency,[8],inactive
same,outcome,[9],inactive
same,Potency,[10],inactive
O=C(O)CCN(C1(C(=O)NO)CCCC1)S(=O)(=O)c1ccc(Oc2ccc(F)cc2)cc1,Potency,[1],inactive
same,Potency,[2],inactive
same,Potency,[4],inactive
same,Potency,[5],inactive
same,Potency,[7],inactive
same,outcome,[9],inactive
same,Potency,[10],inactive
O=C(Nc1ccc2c(O)c(N=Nc3ccc(N=Nc4ccc(S(=O)(=O)O)cc4)cc3)c(S(=O)(=O)O)cc2c1)c1ccccc1,Potency,[1],inactive
same,Potency,[2],inactive
same,Potency,[3],inactive
same,Potency,[4],21.7 µM (active)
same,Potency,[8],inactive
same,outcome,[9],inactive
Fc1ccc(C(c2ccc(F)cc2)N2CCNCC2)cc1,Potency,[1],2.98 µM (active)
same,Potency,[2],inactive
same,Potency,[3],inactive
same,outcome,[6],inactive
same,Potency,[7],inactive
same,Potency,[8],inactive
same,outcome,[9],inactive
same,Potency,[10],inactive
Cc1cc(C(C)(C)C)c(O)c(C)c1Cn1c(=O)n(Cc2c(C)cc(C(C)(C)C)c(O)c2C)c(=O)n(Cc2c(C)cc(C(C)(C)C)c(O)c2C)c1=O,Potency,[1],inactive
same,Potency,[2],inactive
same,Potency,[3],inactive
same,Potency,[4],inactive
same,Potency,[7],inactive
same,Potency,[8],inactive
same,outcome,[9],inactive
same,Potency,[10],inactive
Cc1cc(-n2nc3ccc(Cl)cc3n2)c(O)c(C(C)(C)C)c1,Potency,[1],inactive
same,Potency,[2],inactive
same,Potency,[4],inactive
same,Potency,[7],inactive
same,outcome,[9],inactive
same,Potency,[10],inactive
